Test results as given in PubChem BioAssay AID463173 (ICCB-Longwood Screening Facility, Harvard Medical School, 2010).
Screen size: about 52,000 compounds; about 1,700 (3.3%) were called active. Rule as the data show it: active = survival mostly below about 52% (no sharp cut-off); inactive = mostly above about 56%. This excerpt belongs to a sample that is enriched for actives.

Each molecule was assayed on Wild type (assay: growth inhibition of S. aureus wild type versus tarO mutant, primary screen, teichoic acid synthesis inhibitors, RN4220, OD600 (AID 463173)). Conditions: S. aureus RN4220 wild type/DeltatarO growth, OD600, 18 h, active compounds read low, screened at 18.75 µg/mL (by protocol).

Structure (SMILES)	survival
COc1ccc(C2C=C(c3ccccc3)Nc3nc(NS(=O)(=O)c4ccccc4)nn32)cc1 (stereo not drawn)	29% (inactive)
CCc1nn2c(=O)cc(COC(=O)c3cccs3)nc2s1	89% (inactive)
COc1ccc(C(=O)c2oc3ccccc3c2NC(=O)c2cc(=O)c3ccc(C)cc3o2)cc1Cl	87% (inactive)
Cc1nn(-c2ccccc2)c2sc(C(=O)Nc3ccc(Br)cc3)cc12	52% (inactive)
CCc1cccc(C)c1NC(=O)CN1CCN(Cc2ccccc2Cl)S1(=O)=O	134% (inactive)
CCn1c2c(c(=O)n3ncc(C(=O)Nc4ccc(OC(F)(F)F)cc4)c13)CN(Cc1ccc(OC)cc1)CC2	83% (inactive)
O=C(Nc1ccccc1F)C(Cc1ccccc1)N1Cc2ccccc2C1=O (stereo not drawn)	75% (inactive)
Cc1cc(C)c(NC(=O)c2oc3c(c2C)-c2[nH]ncc2CC3)c(C)c1	81% (inactive)
CCS(=O)(=O)NCCc1csc2nc(-c3ccc(C)cc3)nn12	59% (inactive)
Clc1ccc2nc(-c3ccc(Br)o3)c(Nc3ccc4c(c3)OCCO4)n2c1	93% (inactive)
Cc1ccc(Cn2c(=O)n(CCc3ccccc3)c(=O)c3c(C)c(C)sc32)cc1	22% (active)
O=c1c(S(=O)(=O)c2ccc(Cl)cc2)cn(Cc2ccc(F)cc2)c2ccc(F)cc12	130% (inactive)
Cc1ccc(N2CC(NC(=O)CCCc3ccccc3)CC2=O)cc1 (stereo not drawn)	53% (inactive)
Cc1cccc(C(=O)NNc2ncnc3c2cnn3-c2ccc(C)cc2C)c1	124% (inactive)
COc1cc(C2CC(=O)N(Cc3cccc(F)c3)c3ccccc3S2)cc(OC)c1OC (stereo not drawn)	83% (inactive)
COc1ccc2cc(C(=O)NCc3ccc4c(c3)CCN4C(=O)c3ccccc3)[nH]c2c1	-3% (active)
CCNC(=O)c1c(NC(=O)c2cc(=O)c3ccc(C)c(C)c3o2)sc2c1CCCC2	85% (inactive)
CCCC(=O)Nc1cc(-c2nnc3c4ccccc4c(C)nn23)ccc1C	72% (inactive)
Cc1nc2c(C(=O)NCCc3ccccc3)c[nH]n2c(=O)c1Cc1ccccc1F	-15% (active)
Cc1ccc(CN2C(=O)C(=O)c3cc(Br)cc(C)c32)cc1	40% (inactive)
CCOC(=O)c1ccccc1NC(=O)Cn1c(=O)n(-c2ccc(CC)cc2)c(=O)c2c(C)c(C(=O)N(C)C)sc21	-2% (active)
COC(=O)C1=C(C)N(c2ccc(N(C)C)cc2)C(C)=C(C(=O)OC)C1c1ccccc1	101% (inactive)
CCc1ccc(-n2c(SCc3ccccc3F)nc3[nH]ncc3c2=O)cc1	93% (inactive)
CCc1cc(=O)[nH]c(SCc2nc(-c3ccccc3)no2)n1	87% (inactive)

Structure (SMILES)	survival
COc1ccc(CCNC(=O)c2c[nH]n3c(=O)c(Cc4ccccc4Cl)c(C)nc23)cc1OC	0% (active)
O=C(COc1ccc(Cl)cc1)NCC(c1ccco1)S(=O)(=O)c1ccc(Cl)cc1 (stereo not drawn)	78% (inactive)
CSc1oc(-c2ccc(F)cc2)nc1S(=O)(=O)c1ccc(Br)cc1	54% (inactive)
CCOC(=O)CSc1nc2c(sc3ccccc32)c(=O)n1CCc1ccccc1	75% (inactive)
CC(C)CS(=O)(=O)c1oc(-c2ccc(F)cc2)nc1S(=O)(=O)c1ccccc1	3% (active)
Cc1ccc(-n2ncc3c(NC(C)c4ccccc4)ncnc32)cc1 (stereo not drawn)	73% (inactive)
COc1ccc(C)cc1S(=O)(=O)Nc1cccc(-c2ccc(N3CCCC3)nn2)c1	77% (inactive)
COc1cc2c(cc1NC(=O)C(C)Oc1ccccc1)oc1ccccc12 (stereo not drawn)	1% (active)
Cc1cccc(-c2nc3c4ccccc4nc(NCc4ccc(Cl)cc4)n3n2)c1	47% (inactive)
COC(=O)c1cc2oc(C)cc2n1Cc1cccc(Cl)c1	-2% (active)
CCOCCc1nn2c(=O)cc(COC(=O)CNC(=O)c3cccc(C)c3)nc2s1	84% (inactive)
O=C(CCn1nc(-c2ccccc2)c2ccccc2c1=O)Nc1ccccc1	86% (inactive)
CCOc1ccc(C(=O)N(Cc2nc(-c3cccc(C)c3)no2)C(C)C)cc1	2% (active)
O=c1c2ccccc2n(Cc2ccccc2F)c(=O)n1-c1cccc(F)c1	75% (inactive)
COc1ccc(NC(=O)CSc2nnc(N)s2)cc1	73% (inactive)
COc1ccc2c(CNCc3cccs3)c(C(=O)O)n(Cc3ccccc3)c2c1	84% (inactive)
CCC(CC)C(=O)Nc1cc(-c2cn3cccnc3n2)ccc1OC	117% (inactive)
Cc1ccc(CCNC(=O)CCS(=O)(=O)c2cc3c(cc2Cl)NC(=O)CO3)cc1	91% (inactive)
COCCNC(=O)c1ccc2c(=O)n(CCOC)c(SCC(=O)c3c[nH]c4ccccc34)nc2c1	-1% (active)
O=C(CC12CC3CC(CC(C3)C1)C2)N1CCCOC1	114% (inactive)
Cc1ccc(-c2nnn3c2nc(N2CCC(C)CC2)c2ccccc23)cc1	-2% (active)
COc1ccc(-n2c(=O)c3ccccc3n(CC(=O)Nc3ccccc3OC)c2=O)cc1	89% (inactive)
Oc1ccc(NCc2ccc(OCc3ccccc3Cl)cc2)cc1	-4% (active)
O=C(Cn1c(=O)sc2ccccc21)Nc1ccc(O)cc1	103% (inactive)

Structure (SMILES)	survival
CCN(C(=O)CSc1nc2ccccc2nc1Cc1cccc(OC)c1)c1cccc(C)c1	-2% (active)
COc1ccc(S(=O)(=O)N(C)Cc2nc(-c3cccc(C)c3)no2)cc1	74% (inactive)
COc1cccc(CNC(=O)C2CCN(c3ncccn3)CC2)c1	102% (inactive)
Cc1ccc(NC(c2cccc(Cl)c2)c2nnc(-c3ccccc3)o2)cc1F (stereo not drawn)	90% (inactive)
CCOC(=O)c1cccc(NC(=O)CSc2ncc3c(n2)-c2ccc(Cl)cc2N(Cc2ccccc2)S3(=O)=O)c1	87% (inactive)
Cc1ccccc1Nc1c(-c2cccnc2)nc2ccc(Cl)cn12	81% (inactive)
Clc1ccc(-c2nnn3c2nc(NC2CCCCC2)c2ccccc23)cc1	57% (inactive)
Cc1ccccc1C(=O)Nc1ccc(OCc2cc(=O)n3cccc(C)c3n2)cc1	72% (inactive)
COc1cc(C2c3c(-c4ccccc4O)n[nH]c3C(=O)N2Cc2ccco2)ccc1OCC(C)C (stereo not drawn)	43% (inactive)
C=CCC1Cc2ccccc2C(CC=C)N1 (stereo not drawn)	100% (inactive)
Cc1oc(-c2ccc(Cl)cc2)nc1CN1CCCC(C(=O)NCc2ccccc2)C1 (stereo not drawn)	88% (inactive)
COc1ccc(NC(=O)c2ccc3c(c2)c(C)c(C)n3Cc2ccc(F)cc2)c(OC)c1	59% (inactive)
Cc1ccc(C)c(N2CCN(S(=O)(=O)c3ccc(F)c(C(=O)Nc4ccc(Cl)cc4Cl)c3)CC2)c1	80% (inactive)
CCN(Cc1ccccc1)Cc1c(O)ccc2c(=O)c(-c3ccccc3Cl)coc12	73% (inactive)
Cc1cccc(Cn2c(CNS(=O)(=O)c3ccc(C(C)C)cc3)nc3cccnc32)c1	78% (inactive)
Cc1ccc(Cn2c(C(=O)O)c(CNC3CCCC3)c3ccc(C)cc32)cc1	83% (inactive)
Cc1ccc2nc(COc3ccccc3NC(=O)C(C)(C)C)cc(=O)n2c1	66% (inactive)
Cc1ccc(NC(=O)CSc2nc3ccccc3n2CC(=O)N2CCC(C)CC2)cc1C	-1% (active)
COc1ccc(NC(=O)C2CCC(CNS(=O)(=O)c3cccc4nsnc34)CC2)cc1OC (stereo not drawn)	87% (inactive)
Cc1ccc2onc(CC(=O)Nc3ccc(C(C)C)cc3)c2c1	85% (inactive)
CCN(C(=O)c1cc2c(s1)-c1c(C)cccc1OC2)c1ccccc1F	96% (inactive)
Cc1ccc(-c2nc(SCc3ccc(Br)cc3)n3[nH]c(=O)cc3n2)cc1	10% (active)
FC(F)(F)c1cccc(-c2nnn3c2nc(NC2CCCCC2)c2ccccc23)c1	28% (inactive)
CC1CCc2nc3ncn(Cc4ccccc4F)c(=O)c3cc2C1 (stereo not drawn)	53% (inactive)

Structure (SMILES)	survival
CCOc1ccccc1NC(=O)Cc1coc2c(C)c(C)ccc12	114% (inactive)
COc1ccc(OC)c(CNCc2c(C(=O)O)n(Cc3ccccc3)c3cc(OC)ccc23)c1	84% (inactive)
CCCCN(CCCC)CC(O)Cn1cc(/C=C/C(=O)c2ccccc2)c2ccccc21 (stereo not drawn)	18% (active)
O=C(CCCCCn1c(=O)[nH]c2ccccc2c1=O)NCCc1ccccc1	92% (inactive)
CCOc1cc(Cl)c(S(=O)(=O)n2ccnc2)cc1Cl	74% (inactive)
CC1CCCCN1c1nc(-c2ccc(C(C)(C)C)cc2)nc2ccccc12 (stereo not drawn)	1% (active)
CC(C)(C)C1CCc2c(sc(NC(=O)c3ccccc3F)c2C(=O)NCc2ccco2)C1 (stereo not drawn)	70% (inactive)
O=C(c1ccc(Cl)cc1)n1nc(-c2ccccc2)nc1NCc1ccco1	24% (active)
COc1ccc(N2CCN(C(=O)CNS(=O)(=O)c3ccc(Br)s3)CC2)cc1	61% (inactive)
COc1ccc(CNc2oc(-c3ccc(COc4ccc(OC)cc4)o3)nc2C#N)cc1	129% (inactive)
COc1cccc(/C=N/n2c(N)nc3ccccc32)c1OC	103% (inactive)
CCC(=O)Nc1nnc(SCCOC)s1	120% (inactive)
Cc1nn(C(=O)c2ccc(Cl)cc2)c(C)c1Sc1ccc(Cl)cc1	40% (inactive)
CCOc1ccc(C(=O)NCCc2sc(-c3ccc(OC)c(OC)c3)nc2C)cc1	129% (inactive)
CCc1ccc(-n2c(Cc3ccccc3)nnc2SCc2nc(-c3cccs3)no2)cc1	99% (inactive)
CN(CCCNC(=O)Cn1ncc2c([nH]c3ccccc32)c1=O)Cc1ccccc1	73% (inactive)
COc1ccccc1N1CCN(c2ncnc3c2nnn3C)CC1	129% (inactive)
Cc1cccc(NC(=O)CN2C(=O)COc3ccc(S(=O)(=O)N4CCC(C)CC4)cc32)c1C	101% (inactive)
CCOc1ccc(CC(=O)NCCc2csc(-c3ccc(C(F)(F)F)cc3)n2)cc1	90% (inactive)
Cc1cc(NCCN(C)C)c2ccccc2n1	106% (inactive)
CCc1ccc(OCC(=O)Nc2ccc3c(c2)c2ccccc2n3CC)c(Br)c1	-6% (active)
